Inconclusive results are not listed. Active and inactive are the calls of the source. Unless noted, cut-off not given; nearly all actives show AC50 up to about 26 µM.

Data on 23 molecules can be found in PubChem BioAssay.

The nature of assay [1]: growth inhibition of DIPG glioma cells, dose response, cell-based, SU-DIPG-XVII, MIPE5.0, CellTiter-Glo, qHTS (AID 1347060).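 On AC50: cells exposed to compound for 48 hours before viability readout.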 As to conditions: SU-DIPG-XVII viability, CellTiter-Glo ATP luminescence.
A short description of assay [2]: growth inhibition of DIPG glioma cells, dose response, cell-based, SU-DIPG-XIII, MIPE5.0, CellTiter-Glo, qHTS (AID 1347064; cut-off not given, nearly all actives have AC50 up to about 23 µM;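 on AC50: cells exposed to compound for 48 hours before the viability read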). As to conditions: SU-DIPG-XIII viability, CellTiter-Glo ATP luminescence. On the technique in general: Cellular ATP, detected with luciferase, serves as a proxy for viable cell number.
A short description of assay [3]: viability loss in pontine glioma line – cell-based, SU-DIPG-XXV, MIPE5.0, CellTiter-Glo, qHTS, dose response (AID 1347065).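 Further: cells exposed to compound for 48 hours before ATP readout.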 As to conditions: CellTiter-Glo ATP luminescence.
Assay [4] is described as follows: JHH-DIPG-1 glioma cell viability, MIPE5.0 library, CellTiter-Glo luminescence, qHTS (AID 1347067).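 Further: cells exposed to compound for 48 hours before readout.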 As to conditions: JHH-DIPG-1 glioma viability, CellTiter-Glo ATP luminescence.
A short description of assay [5]: SU-DIPG-XXV glioma cell viability, MIPE5.0 library, qHTS (AID 1347068; cut-off not given, nearly all actives have IC50 up to about 30 µM;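 on IC50: cells exposed to compound for 48 hours before viability readout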). (In qHTS, concentration-response curves come from the screen itself.)

For the molecule `COCCOc1cnc2ccn([C@H](C)c3nnc4c(F)cc(-c5cnn(C)c5)cn34)c(=O)c2c1`, the outcome in assay [1], in assay [2], in assay [3], in assay [4] and in assay [5] was inactive.

Consider `C=C1C(=O)O[C@@H]2[C@H]3C(C)=CC[C@@]34O[C@@]4(C)CC[C@@H]12`, for which the AC50 in assay [1] is 11.8 µM (active); in assay [2], 11.8 µM (active); in assay [3], 9.34 µM (active); in assay [4], 8.33 µM (active). Further, the IC50 in assay [5] is 20.9 µM (active).

Take `COc1cc2c(NC3CCN(CC4CCCCC4)CC3)nc(N3CCCN(C(C)C)CC3)nc2cc1OCCCN1CCCCC1`: the AC50 is 14.8 µM (active) in assay [1], 18.6 µM (active) in assay [2], 13.2 µM (active) in assay [3] and 20.9 µM (active) in assay [4]. Besides, the IC50 in assay [5] is 5.25 µM (active).

In the case of `CC(C)c1c(-c2ccccc2)nc2c(C#N)c[nH]n2c1=O`, the molecule was called inactive in assay [1], in assay [2], in assay [3], in assay [4] and in assay [5].

Turning to `COc1ccccc1C(=O)Nc1cc2c(cc1N1CCNC[C@H]1C)n(C)c(=O)n2C`, the molecule was called inactive in assay [1], in assay [2], in assay [3], in assay [4] and in assay [5].

For `Cn1ncc(Cl)c1-c1cc(C(=O)NC(CN)Cc2ccc(F)c(F)c2)oc1Cl` (stereo not given), the AC50 in assay [1] was 14.8 µM (active); in assay [2] it was 5.9 µM (active); in assay [3], 0.661 µM (active); in assay [4] it was 18.6 µM (active). Besides, the IC50 in assay [5] was 16.6 µM (active).

`N#Cc1ccnc(N2C(=O)CC[C@H]2C(=O)N(c2cncc(F)c2)C(C(=O)NC2CC(F)(F)C2)c2ccccc2Cl)c1` (stereo not given in full): the outcome in assay [1], in assay [2], in assay [3], in assay [4] and in assay [5] was inactive.

Turning to `OC1CCC(Oc2cccc3cnc(Nc4ccc5nc[nH]c5c4)nc23)CC1` (stereo not given), the AC50 in assay [1] is 0.833 µM (active); in assay [2] it was 2.09 µM (active); in assay [3], 0.661 µM (active); in assay [4], 1.32 µM (active). The IC50 in assay [5] was 1.05 µM (active).

Take `Cc1ccc(-c2ccc3ncc4c(c3n2)n(C2CCN(C(=O)[C@H](C)O)CC2)c(=O)n4C)cn1`: the AC50 is 0.468 µM (active) in assay [1], 0.186 µM (active) in assay [2], 0.186 µM (active) in assay [3] and 0.372 µM (active) in assay [4]. In addition, in assay [5], the IC50 is 0.417 µM (active).

As to `Cc1ccccc1-n1nc(-c2c(-c3ccc(F)cc3)nn3c2NC[C@@H](CO)C3)ccc1=O`, the molecule was called inactive in assay [1], in assay [2], in assay [3], in assay [4] and in assay [5].

As for `NC(=O)/C(=C/n1cnc(-c2cc(C(F)(F)F)cc(C(F)(F)F)c2)n1)c1cncnc1`, the AC50 in assay [1] was 0.417 µM (active); in assay [2] it was 2.09 µM (active); in assay [3], 2.35 µM (active); in assay [4], 11.8 µM (active). In assay [5], the concentration for half-maximal inhibition (IC50) was 3.32 µM (active).

For the molecule `C[C@@H]1COCCN1c1cc(=O)n2c(n1)N(Cc1cncc(Cl)c1)[C@H](C(F)(F)F)CC2`, the molecule was called inactive in assay [1], in assay [2], in assay [3], in assay [4] and in assay [5].

Turning to `COC[C@@H](c1ccc(C(F)(F)F)cc1)N1CCN(C2(C)CCN(C(=O)c3c(C)ncnc3C)CC2)C[C@@H]1C`, the molecule was called inactive in assay [1], in assay [2], in assay [3], in assay [4] and in assay [5].

`CCC(C)CNCC(=O)N1CCc2sccc2C1c1cccc(C)n1` (stereo not given): the molecule was called inactive in assay [1], in assay [2], in assay [3], in assay [4] and in assay [5].

Take `Cc1cc(Oc2ccc3nc(COc4ccc(CC5SC(=O)NC5=O)cc4)n(C)c3c2)cc(C)c1N` (stereo not given): the call in assay [1], in assay [2], in assay [3], in assay [4] and in assay [5] was inactive.

Regarding `COc1cc(F)c(F)c(Nc2ccc(I)cc2F)c1NS(=O)(=O)C1(C[C@H](O)CO)CC1`, the AC50 in assay [1] was 0.417 µM (active); in assay [2], 0.235 µM (active); in assay [3], 0.59 µM (active); in assay [4], 0.209 µM (active). Moreover, the IC50 in assay [5] is 2.63 µM (active).

In the case of `COC(=O)N(C)c1c(N)nc(-c2nn(Cc3ccccc3F)c3ncccc23)nc1N`, the molecule was called inactive in assay [1], in assay [2], in assay [3], in assay [4] and in assay [5].

As to `Cc1cc(O)cc2c1[C@]1(C)CC[C@H]3C(C)(C)CCC[C@]3(C)[C@H]1C2`, the outcome in assay [1], in assay [2], in assay [3], in assay [4] and in assay [5] was inactive.

As for `C=C1C[C@H]2C=Nc3cc(OCCCOc4cc5c(cc4OC)C(=O)N4CC(=C)C[C@H]4C=N5)c(OC)cc3C(=O)N2C1`, the AC50 was 0.00186 µM (active) in assay [1], 0.0209 µM (active) in assay [2], 0.0166 µM (active) in assay [3] and 0.00372 µM (active) in assay [4]. In assay [5], the IC50 is 0.0742 µM (active).

As to `CC(=O)N1CCC[C@H]1C(=O)N[C@@H](Cc1cnc[nH]1)C(=O)N[C@@H](CO)C(=O)N[C@@H](CS)C(=O)N[C@@H](CC(N)=O)C(N)=O`, the molecule was called inactive in assay [1], in assay [2], in assay [3], in assay [4] and in assay [5].

With `CN(Cc1ccc(/C=C/C(=O)NO)cc1)CC12CC3CC(CC(C3)C1)C2`, the AC50 was 0.833 µM (active) in assay [1], 0.372 µM (active) in assay [2], 0.263 µM (active) in assay [3] and 0.332 µM (active) in assay [4]. The IC50 in assay [5] was 2.95 µM (active).

As for `CS(=O)(=O)N1CCC(NC(=O)c2[nH]ncc2NC(=O)c2c(Cl)cccc2Cl)CC1`, the AC50 in assay [1] was 3.32 µM (active); in assay [2], 4.17 µM (active); in assay [3] it was 4.17 µM (active); in assay [4], 4.17 µM (active). Besides, the concentration for half-maximal inhibition (IC50) in assay [5] was 4.68 µM (active).

On to `COc1ccc(N(C)c2nc(C)nc3ccccc23)cc1`, for which the AC50 in assay [1] was 0.00833 µM (active); in assay [2] it was 0.00934 µM (active); in assay [3], 0.0059 µM (active); in assay [4] it was 0.0105 µM (active). Also, the half-inhibitory concentration (IC50) in assay [5] was 0.0166 µM (active).

The AC50 is the concentration at which the activity in the assay is half-maximal. As a reminder, the IC50 is the concentration needed to halve the response being measured.
